# According to article PMC3218832:
# Biological target: p50p50 homodimer (Homo sapiens, UniProt P19838 7-356)
# Assay: protein binding microarray; high values mean tight binding
# Conditions: dsDNA, one strand shown
# Chain of p50p50 homodimer (P19838 7-356): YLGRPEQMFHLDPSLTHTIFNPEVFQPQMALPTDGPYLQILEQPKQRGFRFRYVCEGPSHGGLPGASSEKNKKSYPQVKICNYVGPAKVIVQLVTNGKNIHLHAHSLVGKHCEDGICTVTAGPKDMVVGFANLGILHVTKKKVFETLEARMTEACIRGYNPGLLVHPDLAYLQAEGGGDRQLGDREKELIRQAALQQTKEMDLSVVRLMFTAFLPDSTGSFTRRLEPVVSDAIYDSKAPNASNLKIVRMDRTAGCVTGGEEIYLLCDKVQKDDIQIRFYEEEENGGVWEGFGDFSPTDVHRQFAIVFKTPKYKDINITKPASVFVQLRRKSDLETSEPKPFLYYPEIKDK
row,Sequence,binding signal
1,CAATGTGTCCT,-1.04 z-score
2,CAGTTCTCCCT,1.08 z-score
3,AAGGTACTCCC,0.76 z-score
4,CAAGTTGTCCC,0.614 z-score
5,GGAGGTATCCC,-1.01 z-score
6,AAGGGAATCCC,0.857 z-score
7,CAATGTTCCCT,0.396 z-score
8,AAATTACTCCC,0.204 z-score
9,GAATTCGCCCT,-0.928 z-score
10,CAGAGACCCCC,0.706 z-score
11,CGGTGAGCCCC,0.0715 z-score
12,CGAGATACCCC,0.305 z-score
13,CAGGGGATCCC,1.03 z-score
14,CGGGAGATCCT,0.247 z-score
15,GGAAATGTCCC,0.902 z-score
16,GAGAGTATCCC,-0.91 z-score
17,CAAAGGCCCCC,0.336 z-score
18,AGAGGTTCCCC,1.06 z-score
19,CGAAAAATCCT,-0.702 z-score
20,CGGGTAGTCCC,0.936 z-score

row,Sequence,binding signal
1,GAGAGCCCCCC,1.13 z-score
2,GAAGGCGTCCC,-0.0302 z-score
3,CGATAGCTCCT,-1.63 z-score
4,AGAATGTTCCT,-1.47 z-score
5,AGAATCCCCCC,1.63 z-score
6,AGAAACGTCCT,-1.17 z-score
7,GAAGTAATCCT,-1.65 z-score
8,AGGGACGTCCT,0.528 z-score
9,CGAATACCCCT,1.13 z-score
10,CAGAGCACCCT,-0.392 z-score
11,AAAGACTCCCT,0.719 z-score
12,GAGATATCCCC,1.12 z-score
13,AAAGTGATCCT,-1.79 z-score
14,AAGAGGTTCCT,-1.79 z-score
15,AGGTAATTCCT,0.62 z-score
16,CAGGGATCCCC,0.94 z-score
17,CGGTGTACCCT,-0.0219 z-score
18,AAGATGCCCCC,1.09 z-score
19,AAAATAACCCC,1.07 z-score

# Biological target: T1, p52p52 homodimer (Homo sapiens, UniProt Q00653 4-332)
# T1 sequence: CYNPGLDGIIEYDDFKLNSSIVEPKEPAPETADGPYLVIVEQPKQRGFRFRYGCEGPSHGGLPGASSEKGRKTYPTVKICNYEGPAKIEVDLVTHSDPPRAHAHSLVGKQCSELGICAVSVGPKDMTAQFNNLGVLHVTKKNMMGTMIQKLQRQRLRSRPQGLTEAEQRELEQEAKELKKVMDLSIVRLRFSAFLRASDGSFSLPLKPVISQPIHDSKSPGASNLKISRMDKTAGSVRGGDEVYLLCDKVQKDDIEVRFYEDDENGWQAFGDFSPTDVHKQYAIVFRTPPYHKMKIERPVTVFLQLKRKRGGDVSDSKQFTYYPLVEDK
# Assay: as above
# Conditions: dsDNA, one strand shown
row,Sequence,binding signal
1,CAATGTGTCCT,-0.284 z-score
2,CAGTTCTCCCT,0.65 z-score
3,AAGGTACTCCC,0.735 z-score
4,CAAGTTGTCCC,0.469 z-score
5,GGAGGTATCCC,-0.304 z-score
6,AAGGGAATCCC,2.29 z-score
7,CAATGTTCCCT,0.137 z-score
8,AAATTACTCCC,-0.0753 z-score
9,GAATTCGCCCT,-0.505 z-score
10,CAGAGACCCCC,0.0929 z-score
11,CGGTGAGCCCC,-0.0385 z-score
12,CGAGATACCCC,0.114 z-score
13,CAGGGGATCCC,1.66 z-score
14,CGGGAGATCCT,0.164 z-score
15,GGAAATGTCCC,1.14 z-score
16,GAGAGTATCCC,-0.43 z-score
17,CAAAGGCCCCC,0.0392 z-score
18,AGAGGTTCCCC,1.33 z-score
19,CGAAAAATCCT,-0.361 z-score
20,CGGGTAGTCCC,1.66 z-score

row,Sequence,binding signal
1,GAGAGCCCCCC,0.398 z-score
2,GAAGGCGTCCC,-0.0163 z-score
3,CGATAGCTCCT,-0.796 z-score
4,AGAATGTTCCT,-0.491 z-score
5,AGAATCCCCCC,2.16 z-score
6,AGAAACGTCCT,-0.534 z-score
7,GAAGTAATCCT,-0.468 z-score
8,AGGGACGTCCT,1.06 z-score
9,CGAATACCCCT,0.86 z-score
10,CAGAGCACCCT,-0.306 z-score
11,AAAGACTCCCT,0.0106 z-score
12,GAGATATCCCC,1.16 z-score
13,AAAGTGATCCT,-0.692 z-score
14,AAGAGGTTCCT,-0.462 z-score
15,AGGTAATTCCT,1.15 z-score
16,CAGGGATCCCC,0.898 z-score
17,CGGTGTACCCT,0.0503 z-score
18,AAGATGCCCCC,0.461 z-score
19,AAAATAACCCC,1.26 z-score
